Drawing on PubChem BioAssay (EPA / NIEHS), this text covers outcome and AC50 for nine compounds.

By AC50 is commonly meant the concentration giving half of the maximal activity seen.

Assay [1] in a line: CCTE_Shafer_MEA_acute_burst_duration_mean: CCTE's Neural Acute Assay for Mean Burst Duration, Shafer Lab (AID 2284014).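 Note: hits are decreases in mean burst duration relative to DMSO controls.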 A digest of the protocol: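 Read-out is the per-well percent change in mean burst duration (first to last spike within a single-electrode burst) between 40-min recordings before and after compound. Cultures were primary rat cortical neurons on MEAs, dosed at 0.03-40 uM on DIV 13 or 15.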

The nature of assay [2]: CCTE_Shafer_MEA_acute_per_burst_spike_number_mean: CCTE's Neural Acute Assay for Average Number of Spikes Per Burst, Shafer Lab (AID 2284015).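 Note: hits are decreases in mean spikes per burst versus baseline.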 The method, boiled down: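 Rat primary cortical neurons on 48-well MEAs (DIV 13 or 15) were treated with 0.03-40 uM compound at 37 C. Mean spikes per burst over 40 min were recorded before and after exposure and expressed as percent change from baseline, relative to DMSO.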

Assay [3] is described as follows: CCTE_Shafer_MEA_acute_interburst_interval_mean: CCTE's Neural Acute Assay for Mean Interburst Interval, Shafer Lab (AID 2284016).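 Note: percent change of mean interburst interval versus each well's own pre-dose baseline; curves fitted for decrease in interburst interval relative to DMSO.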 A digest of the protocol:
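Rat primary cortical neurons on 48-well MEAs at DIV 13 or 15 were exposed acutely to 0.03-40 uM. Spikes detected at 8x rms noise, 37 C. Mean interburst interval from 40 min recordings expressed as percent change from 40 min pre-treatment baseline.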

Assay [4] in a line: CCTE_Shafer_MEA_acute_burst_percentage_mean: CCTE's Neural Acute Assay for Percentage of Spikes in a Burst, Shafer Lab (AID 2284017).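 For AC50: curve fitted for loss of signal so potency reflects decreased burst percentage.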 A digest of the protocol: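 Primary rat cortical neurons on 48-well MEA plates, treated on DIV 13 or 15 at 0.03-40 uM. Spikes detected at 8x rms noise at 37C; percent change from 40-min baseline to 40-min post-dose recording, fitted versus DMSO.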

Assay [5] is described as follows: CCTE_Shafer_MEA_acute_burst_percentage_std: CCTE's Neural Acute Assay for Standard Deviation of Burst Percentage, Shafer Lab (AID 2284018).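 Note: fitted in the negative direction so actives lower burst percentage SD.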 A digest of the protocol:
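Value is percent change from baseline in the across-electrode SD of spikes-in-bursts percentage, wells with >/= 10 active electrodes. Acute 40-min exposure to 0.03-40 uM on DIV 13 or 15 rat cortical cultures, recorded at 37 C after 40-min baseline.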

The nature of assay [6]: CCTE_Shafer_MEA_acute_per_network_burst_spike_number_mean: CCTE's Neural Acute Assay for Average Number of Spikes in a Network Burst, Shafer Lab (AID 2284019). The method, boiled down: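 Read-out is mean spike count per network burst, taken as percent change between a 40-min pre-exposure and a 40-min post-exposure recording per well. Rat primary cortical neurons on MEAs at 37 C, DIV 13 or 15; compounds at 0.03-40 uM.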

Assay [7] can be described thus: CCTE_Shafer_MEA_acute_per_network_burst_spike_number_std: CCTE's Neural Acute Assay for Standard Deviation of Number of Spikes in a Network Burst, Shafer Lab (AID 2284020).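 Note: fitted for decrease in spike-number SD versus DMSO so actives lower it.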 The method, boiled down:
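Spontaneous network activity of primary rat cortical neurons is recorded extracellularly before and after a 40-min compound exposure (0.03-40 uM) at 37 C. The endpoint is the well's percent change in burst spike-number SD.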

Assay [8] is described as follows: CCTE_Shafer_MEA_acute_per_network_burst_electrodes_number_mean: CCTE's Neural Acute Assay for Mean Number of Electrodes in a Network Burst, Shafer Lab (AID 2284021).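 Note: curves fitted for decreases only so hits reduce electrodes per burst.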 The method, boiled down: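 Readout: % change in mean electrodes active per network burst, post- vs pre-treatment, each well. Spikes detected at 8x rms noise after 300-5000 Hz band-pass; rat cortical cultures, DIV 13/15, compounds 0.03-40 uM, DMSO baseline.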

Assay [9] in a line: CCTE_Shafer_MEA_acute_network_burst_percentage: CCTE's Neural Acute Assay for Percentage of Network Bursts, Shafer Lab (AID 2284022).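 Note: curves fitted for loss so actives lower network burst percentage.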 A digest of the protocol:
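Rat cortical cultures, DIV 13/15; 20 min equilibration, 40 min baseline, compound 0.03-40 uM, 40 min recording, 37 C. Spikes: 300-5000 Hz band-pass, threshold 8x rms noise. Readout: % change in network-burst spike fraction; loss direction vs DMSO.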

Assay [10] in a line: CCTE_Shafer_MEA_acute_cross_correlation_area: CCTE's Neural Acute Assay for Area of Cross Correlation, Shafer Lab (AID 2284024).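 Note: area under pooled inter-electrode spike cross-correlation near zero lag as percent change from own baseline; curves fitted for loss of cross-correlation area so actives lower synchrony.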 The method, boiled down:
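Rat cortical cultures, DIV 13/15, MEA; spikes detected at 8x rms noise (300-5000 Hz band-pass). Compound 0.03-40 uM, ≥3 wells each. Readout: % change in pooled inter-electrode cross-correlation area vs own baseline; DMSO negative control.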

A short description of assay [11]: CCTE_Shafer_MEA_acute_cross_correlation_HWHM: CCTE's Neural Acute Assay for Cross Correlation at Half Width at Half Maximum, Shafer Lab (AID 2284026).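 Note: spontaneous network firing of rat primary cortical neurons on multiwell microelectrode arrays; percent change per well from pre-dose baseline in spike cross-correlogram half width; hits are a decrease in cross-correlogram half width relative to DMSO.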 The method, boiled down:
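Read-out: half width at half maximum of action-potential cross-correlogram, percent change versus pre-treatment baseline, fitted in loss direction against DMSO. Rat cortical cultures, DIV 13 or 15, dosed 0.03-40 uM, 40-min recordings at 37 C.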

Assay [12] is described as follows: CCTE_Shafer_MEA_acute_synchrony_index: CCTE's Neural Acute Assay for Synchrony, Shafer Lab (AID 2284027).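 Note: network synchrony index of spontaneous spiking in primary rat cortical neurons on MEAs; fitted for loss of signal so actives lower synchrony relative to DMSO.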 The method, boiled down:
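Primary rat cortical neurons on 16-electrode MEA wells were recorded 40 min at baseline (DIV 13 or 15) and 40 min after compound (0.03-40 uM) at 37 C. Synchrony index (0-1) expressed as percent change from baseline, versus DMSO.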

Assay [13] has as its target Estrogen receptor (Homo sapiens) (UniProt P03372). As to the kind of experiment: CCTE_Deisenroth_AIME_384WELL_LUC_Active: CCTE's 384-well Estrogen Receptor Transactivation Assay with AIME metabolic competence (ERTA luciferase; metabolism positive), Deisenroth Lab (AID 2284030; active = hit-call score of the fitted dose curve at least 0.9, where 1 is the maximum). A digest of the protocol:
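Readout: bioluminescent luciferase induction in VM7Luc4E2 cells 24 hour after receiving medium from a 2 h rat hepatic S9 (induced, alginate microsphere) metabolism step. Concentrations 0.002 - 200 uM; activity scaled to 17beta-estradiol positive control.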

Assay [14] is described as follows: CCTE_Deisenroth_AIME_384WELL_CTox_Active: Cytotoxicity Assessment (CTOX) in CCTE's 384-well Estrogen Receptor Transactivation Assay with AIME metabolic competence (metabolism positive), Deisenroth Lab (AID 2284037; active = hit-call score of the fitted dose curve at least 0.9, where 1 is the maximum;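 note: activity means signal loss indicating cell death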). The method, boiled down:
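Cytotoxicity in VM7Luc4E2 breast cells, 24 hour, measured as protease-substrate fluorescence loss, after 2-hour metabolic conditioning with induced rat hepatic S9 in alginate microspheres. Concentrations 0.002 - 200 uM, 10 points, bidirectional fitting.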

The target in assay [15] is Estrogen receptor (Homo sapiens) (UniProt P03372). As to the kind of experiment: CCTE_Deisenroth_AIME_384WELL_LUC_Inactive: CCTE's 384-well Estrogen Receptor Transactivation Assay without AIME metabolic competence (ERTA luciferase; metabolism negative), Deisenroth Lab (AID 2284038; active = hit-call score of the fitted dose curve at least 0.9, where 1 is the maximum;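 note: VM7Luc4E2 breast cells given medium preincubated 2 h with S9-free microspheres; hits raise estrogen receptor luciferase signal so potencies reflect agonists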). A digest of the protocol:
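Chemicals (10-point series, 0.002 - 200 uM) were incubated 2 hours with alginate-water microsphere lids lacking S9, then the conditioned medium was transferred to VM7Luc4E2 breast cells for 24 hour. Luciferase induction was read by bioluminescence, fitted upward relative to 17beta-estradiol.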

A short description of assay [16]: CCTE_Deisenroth_AIME_384WELL_CTox_Inactive: Cytotoxicity Assessment (CTOX) in CCTE's 384-well Estrogen Receptor Transactivation Assay without AIME metabolic competence (metabolism negative), Deisenroth Lab (AID 2284039; active = hit-call score of the fitted dose curve at least 0.9, where 1 is the maximum;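 note: cell viability via live-cell protease substrate cleaved to fluorescent probe; cells exposed 24 h to medium preincubated 2 h with alginate-water beads without S9; loss of fluorescence signal means loss of viability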). A digest of the protocol: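 VM7Luc4E2 cells, metabolism-negative arm: test chemicals (0.002–200 uM, 10 points) pre-incubated 2 h with alginate-water microspheres, then medium transferred to cells for 24 h. Viability read as protease-substrate cleavage to fluorescent probe; loss-of-signal, bidirectional fitting.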

Assay [17] has as its target Estrogen receptor (Homo sapiens) (UniProt P03372). The experiment in a line: CCTE_Deisenroth_AIME_96WELL_LUC_Active: CCTE's 96-well Estrogen Receptor Transactivation Assay with AIME metabolic competence (ERTA luciferase; metabolism positive), Deisenroth Lab (AID 2284023; active = hit-call score of the fitted dose curve at least 0.9, where 1 is the maximum). The method, boiled down:
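Chemicals pre-incubated 2 h with alginate-immobilized phenobarbital/beta-naphthoflavone-induced male Sprague Dawley rat liver S9, then medium transferred to VM7Luc4E2 cells for 24 h luciferase read-out. 10-point series 0.002 - 200 uM; fitted relative to 17beta-estradiol.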

Assay [18] has the same target. The experiment in a line: CCTE_Deisenroth_AIME_96WELL_LUC_Inactive: CCTE's 96-well Estrogen Receptor Transactivation Assay without AIME metabolic competence (ERTA luciferase; metabolism negative), Deisenroth Lab (AID 2284025; active = hit-call score of the fitted dose curve at least 0.9, where 1 is the maximum). The method, boiled down: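 VM7Luc4E2 breast cells, luciferase read 24 h after dosing with medium pre-incubated 2 h on alginate-water lids (metabolism negative). 10-point series 0.002–200 uM, single technical replicate, n≥4; fit relative to 17beta-estradiol.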

Assay [19] in a line: CCTE_Deisenroth_AIME_96WELL_CTox_Active: Cytotoxicity Assessment (CTOX) in CCTE's 96-well Estrogen Receptor Transactivation Assay with AIME metabolic competence (metabolism positive), Deisenroth Lab (AID 2284028; active = hit-call score of the fitted dose curve at least 0.9, where 1 is the maximum). A digest of the protocol: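 Chemicals (0.002–200 uM) were first incubated 2 h with alginate-immobilized phenobarbital/beta-naphthoflavone-induced male rat liver S9; conditioned medium then went onto VM7Luc4E2 cells for 24 h, with viability read by protease-substrate fluorescence, fitted bidirectionally.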

The nature of assay [20]: CCTE_Deisenroth_AIME_96WELL_CTox_Inactive: Cytotoxicity Assessment (CTOX) in CCTE's 96-well Estrogen Receptor Transactivation Assay without AIME metabolic competence (metabolism negative), Deisenroth Lab (AID 2284029; active = hit-call score of the fitted dose curve at least 0.9, where 1 is the maximum). The method, boiled down:
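Chemicals (10-point series, 0.002-200 uM) were incubated 2 h with alginate-water microspheres lacking S9. The conditioned medium was then transferred onto VM7Luc4E2 cells for 24 h. Viability was measured by protease-substrate cleavage to a fluorescent probe, with loss of signal fitted bidirectionally; n≥4 experimental replicates.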

Inconclusive results are not listed. Calls of active or inactive are those of the source. Rule for the calls, unless noted: active = hit-call score of the fitted dose curve at least 0.9, where 1 is the maximum; inactive = score below 0.9.

Estrogen receptor (Homo sapiens), sequence (P03372 whole entry, looked up): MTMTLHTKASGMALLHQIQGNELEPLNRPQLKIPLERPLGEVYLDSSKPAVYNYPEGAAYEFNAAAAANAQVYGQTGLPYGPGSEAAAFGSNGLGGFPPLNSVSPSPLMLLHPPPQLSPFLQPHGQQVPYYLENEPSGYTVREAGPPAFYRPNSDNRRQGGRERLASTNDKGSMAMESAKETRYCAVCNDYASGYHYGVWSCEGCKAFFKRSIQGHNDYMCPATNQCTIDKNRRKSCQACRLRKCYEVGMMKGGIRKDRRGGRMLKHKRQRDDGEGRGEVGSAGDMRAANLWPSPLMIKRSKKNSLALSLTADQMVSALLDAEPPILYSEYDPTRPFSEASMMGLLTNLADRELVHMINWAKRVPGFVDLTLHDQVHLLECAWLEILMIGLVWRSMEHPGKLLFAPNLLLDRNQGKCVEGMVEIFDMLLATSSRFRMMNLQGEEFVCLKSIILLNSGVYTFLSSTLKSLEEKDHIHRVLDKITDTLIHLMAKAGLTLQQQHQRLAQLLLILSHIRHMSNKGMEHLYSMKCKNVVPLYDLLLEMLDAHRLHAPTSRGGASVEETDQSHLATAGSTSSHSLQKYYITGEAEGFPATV

Take `COc1cc2c(c(OC)c1OC)-c1ccc(OC)c(=O)cc1[C@@H](NC(C)=O)CC2`: the result in [1], in [2], in assay [3], in assay [4], in assay [5] and in [6] was inactive. The result in [7], in assay [10], in assay [11], in assay [12], in assay [13] and in assay [15] was inactive. The AC50 in [8] is 31.6 µM (active); in [9], 4.03 µM (active); in assay [14], 19.8 µM (active); in assay [16], 19.8 µM (active).
For the compound `Cc1ncc([C@@H](CCCCCCc2ccc3c(n2)NCCC3)CC(=O)O)cn1`, the compound was called inactive in assay [1], in assay [2], in assay [3], in [4], in [5] and in assay [6]. Besides, the outcome in assay [7], in assay [8], in [9], in assay [10], in assay [11] and in assay [12] was inactive.
Consider `CC(C)CC(C)O` (centres undefined), for which the compound was called inactive in assay [13], in [14], in assay [15] and in [16].
On to `CCc1cccc(CC)c1N`, for which the result in assay [13], in [14] and in [15] was inactive. The AC50 in assay [16] was 160 µM (active).
As to `C[C@@H](Oc1ccc(CNC(=O)c2cccnc2Oc2ccc3c(c2)OCO3)c(F)c1)C(=O)O`, the result in assay [13], in assay [14], in [15] and in [16] was inactive.
`Cn1c(=O)c2[nH]cnc2n(C)c1=O`: the outcome in [1], in [2], in assay [3], in assay [4], in [5] and in assay [6] was inactive. For the same compound, the compound was called inactive in [7], in assay [8], in assay [9], in [10], in assay [11] and in assay [12].
For `CCOC(N)=O`, the result in assay [13], in assay [14], in assay [15] and in assay [16] was inactive.
Turning to `CCCCCCCC1CCC(=O)O1` (centres undefined), the compound was called inactive in [1], in assay [2], in assay [3], in assay [5], in assay [6] and in assay [7]. Further, the call in assay [8], in [9], in [10] and in [12] was inactive. Besides, the AC50 in assay [4] is 20 µM (active).
Regarding `CCN(CC)C(=S)SSC(=S)N(CC)CC`, the compound was called inactive in assay [17], in assay [18], in assay [19], in [20], in assay [13] and in assay [14]. In addition, in [16], the call was inactive.
